Test results as given in PubChem BioAssay (NCI).
Values joined by “and” are separate entries in the source; they are usually repeats but may differ in a detail not shown here. Equal entries are not always repeated. About 83,000 compounds went through this panel and 20% of them were active in at least one assay; those are over-represented in the sample as a whole.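 Method: cells in 96-well plates; compound added at one concentration; 48 h incubation; percent growth measured; values under 10 scored active.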 Active and inactive are the calls of the source.

Columns and labels:
Assay in all cases: NCI-60 one-dose screen, 48 h (100 = growth as untreated, 0 = no growth, -100 = all killed)
HCT-15 colon = test system: HCT-15 colon
HT29 colon = test system: HT29 colon
SNB-75 CNS = test system: SNB-75 CNS
SNB-19 CNS = test system: SNB-19 CNS
U251 CNS = conditions: 10 µM unless noted
PC-3 prostate = test system: PC-3 prostate
SK-MEL-5 melanoma = test system: SK-MEL-5 melanoma
UACC-62 melanoma = test system: UACC-62 melanoma
LOX IMVI melanoma = test system: LOX IMVI melanoma
SK-MEL-28 melanoma = test system: SK-MEL-28 melanoma
SK-MEL-2 melanoma = test system: SK-MEL-2 melanoma
EKVX NSCLC = test system: EKVX NSCLC
SN12C renal = conditions: 10 µM unless noted
UO-31 renal = test system: UO-31 renal
TK-10 renal = test system: TK-10 renal
ACHN renal = conditions: 10 µM unless noted
CAKI-1 renal = conditions: 10 µM unless noted
A498 renal = test system: A498 renal
CCRF-CEM leukemia = test system: CCRF-CEM leukemia
MOLT-4 leukemia = test system: MOLT-4 leukemia

Measured: growth

CC(C)C(=O)Nc1ccc([N+](=O)[O-])c(C(F)(F)F)c1
inactive: HCT-15 colon; 10 µM unless noted 94% and 100% | HT29 colon; 10 µM unless noted 106% and 115% | SNB-75 CNS; 10 µM unless noted 113% and 92% | SNB-19 CNS; 10 µM unless noted 96.8% and 102% | U251 CNS 98.3% and 96.7% | PC-3 prostate; 10 µM unless noted 69.5% and 100% | SK-MEL-5 melanoma; 10 µM unless noted 85.2% and 98.4% | UACC-62 melanoma; 10 µM unless noted 74.9% and 80% | LOX IMVI melanoma; 10 µM unless noted 90% and 93.2% | SK-MEL-28 melanoma; 10 µM unless noted 102% and 107% | SK-MEL-2 melanoma; 10 µM unless noted 111% and 28.9% | EKVX NSCLC; 10 µM unless noted 51.4% and 86.1% | SN12C renal 65.3% and 88% | UO-31 renal; 10 µM unless noted 76.1% and 71.9% | TK-10 renal; 10 µM unless noted 94.5% and 111% | ACHN renal 98.4% | CAKI-1 renal 69.2% and 100% | A498 renal; 10 µM unless noted 84.4% and 96% | CCRF-CEM leukemia; 10 µM unless noted 75.4% and 109% | MOLT-4 leukemia; 10 µM unless noted 76.8% and 97.8%

CC#C[C@]1(O)CC[C@H]2[C@@H]3CCC4=CC(=O)CCC4=C3[C@@H](c3ccc4c(c3)OCO4)C[C@@]21C
active: HCT-15 colon; 100 µM -13.9% | HT29 colon; 100 µM -19.2% | SNB-75 CNS; 100 µM -6.95% | SNB-19 CNS; 100 µM 4.26% | PC-3 prostate; 100 µM 0.372% | SK-MEL-5 melanoma; 100 µM -80.3% | UACC-62 melanoma; 100 µM -50.1% | LOX IMVI melanoma; 100 µM -89.6% | SK-MEL-28 melanoma; 100 µM -52.3% | SK-MEL-2 melanoma; 100 µM -50.8% | EKVX NSCLC; 100 µM -10.7% | UO-31 renal; 100 µM -42.4% | TK-10 renal; 100 µM -25.2% | A498 renal; 100 µM -59.7% | CCRF-CEM leukemia; 100 µM -11.2% | MOLT-4 leukemia; 100 µM -7.79%
inactive: HCT-15 colon; 10 µM 69.3% | HT29 colon; 10 µM 102% | SNB-75 CNS; 10 µM 58.6% | SNB-19 CNS; 10 µM 75.8% | PC-3 prostate; 10 µM 67.4% | SK-MEL-5 melanoma; 10 µM 83.6% | UACC-62 melanoma; 10 µM 56.6% | LOX IMVI melanoma; 10 µM 83.7% | SK-MEL-28 melanoma; 10 µM 108% | SK-MEL-2 melanoma; 10 µM 71.1% | EKVX NSCLC; 10 µM 72.4% | UO-31 renal; 10 µM 66.1% | TK-10 renal; 10 µM 69.9% | ACHN renal 80.4% | A498 renal; 10 µM 63% | CCRF-CEM leukemia; 10 µM 89.9% | MOLT-4 leukemia; 10 µM 69.2%

CC(=O)Oc1cc(C(=O)O)cc(OC(C)=O)c1OC(C)=O
inactive: HCT-15 colon; 10 µM unless noted 107% and 101% | HT29 colon; 10 µM unless noted 114% and 96.5% | SNB-75 CNS; 10 µM unless noted 88.1% and 90.2% | SNB-19 CNS; 10 µM unless noted 93.4% and 108% | U251 CNS 93.1% and 105% | PC-3 prostate; 10 µM unless noted 93.4% and 95.5% | SK-MEL-5 melanoma; 10 µM unless noted 99.5% and 101% | UACC-62 melanoma; 10 µM unless noted 93.7% and 103% | LOX IMVI melanoma; 10 µM unless noted 96.3% and 96% | SK-MEL-28 melanoma; 10 µM unless noted 115% and 99.3% | SK-MEL-2 melanoma; 10 µM unless noted 119% and 107% | EKVX NSCLC; 10 µM unless noted 84.3% and 105% | SN12C renal 93.9% and 99.7% | UO-31 renal; 10 µM unless noted 96.7% and 98.2% | TK-10 renal; 10 µM unless noted 115% and 102% | ACHN renal 112% and 98.3% | CAKI-1 renal 99.5% and 95.5% | A498 renal; 10 µM unless noted 73.8% | CCRF-CEM leukemia; 10 µM unless noted 101% and 104% | MOLT-4 leukemia; 10 µM unless noted 116% and 94.1%

CC1(C)[C@@H](OC(=O)CCC(=O)O)CC[C@]2(C)[C@H]3C(=O)C=C4[C@@H]5C[C@@](C)(C(=O)O)CC[C@]5(C)CC[C@@]4(C)[C@]3(C)CC[C@@H]12
100% (inactive) and -30.4% (active): CAKI-1 renal
103% (inactive) and -28.4% (active): PC-3 prostate; 10 µM unless noted
107% (inactive) and -33.4% (active): EKVX NSCLC; 10 µM unless noted
104% (inactive) and -50.8% (active): LOX IMVI melanoma; 10 µM unless noted
102% (inactive) and -19.1% (active): SN12C renal
active: SNB-75 CNS; 10 µM unless noted -68.7%
104% (inactive) and -36.8% (active): TK-10 renal; 10 µM unless noted
110% (inactive) and -91.2% (active): U251 CNS
107% (inactive) and -59.9% (active): SK-MEL-2 melanoma; 10 µM unless noted
92.6% (inactive) and -37.2% (active): CCRF-CEM leukemia; 10 µM unless noted
105% (inactive) and -82.7% (active): SK-MEL-5 melanoma; 10 µM unless noted
103% (inactive) and -79.6% (active): ACHN renal
105% (inactive) and -66% (active): SK-MEL-28 melanoma; 10 µM unless noted
102% (inactive) and -96.1% (active): UO-31 renal; 10 µM unless noted
112% (inactive) and -65.7% (active): A498 renal; 10 µM unless noted
102% (inactive) and -3.23% (active): SNB-19 CNS; 10 µM unless noted
88.3% (inactive) and -35% (active): MOLT-4 leukemia; 10 µM unless noted
103% (inactive) and -8.67% (active): HT29 colon; 10 µM unless noted
101% (inactive) and -39.6% (active): HCT-15 colon; 10 µM unless noted
106% (inactive) and -80% (active): UACC-62 melanoma; 10 µM unless noted
